Measured values taken from PubChem BioAssay (NCI).
Compounds without any hit were thinned out: in the full panel of roughly 79,000, 15% have a hit. Cut-off read from the data, not from the text of the source: active = growth inhibition above about 70%; inactive = the rest.

Tests used:
[1] = NCI Yeast Anticancer Drug Screen. Data for the rad50 strain (AID 155);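 note: 0% = growth of vehicle-only cultures of the same strain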; settings: S. cerevisiae rad50 strain growth inhibition; at 50.0 µM; hits give high values
Method in brief: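 Growth of the mutant yeast was measured after compound exposure and referenced to vehicle-treated cultures.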

[2] = NCI Yeast Anticancer Drug Screen. Data for the mec2-1 strain (AID 157); settings: S. cerevisiae mec2-1 strain, at 50.0 µM, hits give high values
Method in brief: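 Cells of the genetically defined mec2-1 yeast strain are incubated with test compound. Inhibition of growth is calculated against vehicle-treated controls.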

[3] = NCI Yeast Anticancer Drug Screen. Data for the sgs1 mgt1 strain (AID 161);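 note: 0% = growth of cultures given vehicle only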; settings: S. cerevisiae sgs1 mgt1 strain, at 50.0 µM, hits give high values
Method in brief: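 Genetically altered yeast, compound exposure, growth inhibition relative to vehicle.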

[4] = NCI Yeast Anticancer Drug Screen. Data for the cln2 rad14 strain (AID 165);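 note: 0% = growth equal to vehicle treated cultures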; settings: S. cerevisiae cln2 rad14 strain, at 50.0 µM, hits give high values
Method in brief: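 The screen exposed genetically defined yeast (cln2 rad14) to test compounds and scored growth inhibition relative to vehicle-treated controls.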

[5] = NCI Yeast Anticancer Drug Screen. Data for the bub3 strain (AID 167); settings: S. cerevisiae bub3 mutant strain, at 50.0 µM, hits give high values
Method in brief: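 Whole-cell yeast assay. The mutant strain was incubated with compounds, and growth inhibition was determined by comparison with vehicle-treated cells.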

[6] = NCI Yeast Anticancer Drug Screen. Data for the mlh1 rad18 strain (AID 175); settings: S. cerevisiae mlh1 rad18 strain growth inhibition; at 50.0 µM; hits give high values
Method in brief: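 Compound-treated yeast growth, normalised to vehicle controls. Strain bears defined DNA repair mutations.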

Measured: growth inhibition

CCCCN(CCCC)CC(O)c1cc(-c2c(Cl)cccc2Cl)nc2c(Cl)cc(Cl)cc12 (centres undefined)
inactive: [1] 53.3% | [2] 55.3% | [3] 55% | [4] 13.8% | [5] 20.8% | [6] 64.1%

CCSc1n[nH]c(=O)nc1SC
inactive: [1] 4.3% | [2] -3.25% | [3] -3.9% | [4] -67% | [5] -19.5% | [6] -0.35%

Nc1ncncc1Oc1ccccc1
inactive: [1] 8.25% | [2] -5.35% | [3] -0.2% | [4] -33.6% | [5] 4.05% | [6] -14.4%

NC(N)=N/N=C(\c1nc2ccc([N+](=O)[O-])cc2[nH]c1=O)C(O)c1ccc([N+](=O)[O-])cc1 (centres undefined)
inactive: [1] -16% | [2] -24.9% | [3] -16.6% | [4] -24.1% | [5] -6.7% | [6] 1.85%

O=C(NCCCCC(Br)C(=O)O)c1ccccc1 (centres undefined)
inactive: [1] -30% | [2] -5.5% | [3] -33.4% | [4] -53.2% | [5] -1.55% | [6] -34.9%

O=C(Nc1ccc2ccccc2c1)C(F)(F)F
inactive: [1] -14.7% | [2] -1% | [3] -4.25% | [4] -9.8% | [5] 5.4% | [6] -8.95%

O=C(/C=C/c1ccc(Cl)c(Cl)c1)c1ccccc1
inactive: [1] -7.1% | [2] -52.9% | [3] -7.9% | [4] -16.9% | [5] 35% | [6] -59.4%

Fc1c(F)c(F)c(Nc2c(F)c(F)c3c(F)c(F)c(F)c(F)c3c2F)c(F)c1F
inactive: [1] 1.15% | [2] 49.7% | [3] -16.3% | [4] -62.9% | [5] 2.9% | [6] 0.95%

CC(=O)N1CCOCC1
inactive: [1] 23.1% | [2] 1.55% | [3] 11.1% | [4] -28.6% | [5] -1.8% | [6] 21.1%

O=C(O)Cc1c(-c2ccccc2)nc(=S)[nH]c1-c1[nH]c(=S)nc(-c2ccccc2)c1CC(=O)O
inactive: [1] -15.6% | [2] 10.1% | [3] -17% | [4] -12.3% | [5] 2.15% | [6] 2.25%

C#CC(C)OC(=O)Nc1ccccc1 (centres undefined)
inactive: [1] 28.6% | [2] -22.2% | [3] 3.4% | [4] -3.95% | [5] -7.65% | [6] -8.3%

N#CSCCOCCOC(=O)NC1CCCCC1
inactive: [1] 10.2% | [2] 4.75% | [3] 14.7% | [4] 5.25% | [5] 16.2% | [6] 14.6%

CCOC(=O)C1=C(c2ccccc2)N=c2ccccc2=S1C (centres undefined)
inactive: [1] 7.25% | [2] -2.3% | [3] 18.1% | [4] -3.35% | [5] 5.1% | [6] 20.4%

COC1OC(OC)c2cc([N+](=O)[O-])ccc21 (centres undefined)
inactive: [1] 9.9% | [2] 17.3% | [3] 18.1% | [4] 23.2% | [5] -11.1% | [6] 50.2%

CCCCCCCCCCCCC(CC)(C(=O)OCC)C(=O)OCC
inactive: [1] -1.6% | [2] -0.6% | [3] 13% | [4] -59.5% | [5] 1.15% | [6] -2%

CC1CC2=C(C(=O)c3ccccc3C2=O)C(C)O1 (centres undefined)
inactive: [1] 3.15% | [2] -29.5% | [3] -4.4% | [4] -31.7% | [5] 41.5% | [6] 9.1%

CC1(CO)C(O)CCC2(C)C1C(O)CC1CC3CC12CCC3(O)CO (centres undefined)
inactive: [1] -12.8% | [2] -17.9% | [3] 1.3% | [4] -0.8% | [5] -21.1% | [6] -22.1%

C=CCc1cc(OC)c(O)c(C(=O)OCC)c1
inactive: [1] -2.35% | [2] -12.8% | [3] -3.25% | [4] 1.3% | [5] 7.65% | [6] -2.15%

Nc1ccc(C2NC=CN2)cc1
inactive: [1] -12.1% | [2] -7.65% | [3] -0.7% | [4] 29.8% | [5] -3.15% | [6] -1.65%
